Compound activity (PubChem BioAssay)
The entries come from a sample that favours hits as a whole.
HT1080 IDH1KD tx – toxicity to HT-1080 IDH1 knockdown cells (counter line); HT-1080 IDH1 knockdown viability, ATP luminescence, 48 h; Potency, µM (doses to about 46.1 µM), hits mostly cytotoxic; 360,000 compounds, 2% hits; AID 686971
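In this qHTS, HT-1080 cells depleted of IDH1 are exposed for 48 h at 37 °C to compound titrations. Toxicity is scored from CellTiter-Glo luminescence, with DMSO as full viability and medium alone as none.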
DT40 TDP1 CPT – growth inhibition of DT40 Tdp1-/-;hTDP1 cells with camptothecin (screen for TDP1 inhibitors) | 420,000 compounds, 12% hits | Potency, µM (titrated, usually from 46.2 µM), hits mostly inhibitors | chicken DT40 Tdp1-/-;hTDP1 cells + 20 nM CPT, ATP luminescence, 48 h; note: nearly all actives have a fitted effect of over 55% in size
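Cell growth measured by CellTiter-Glo luminescence after a minimum 48 h, 37 C compound exposure with 20 nM CPT in Tdp1-knockout DT40 cells stably expressing hTDP1, seeded 400/well; qHTS titration format.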
IL1B secr inh – blocks inflammasome-driven IL-1 beta release; AID 743279; activity change, % at 57.5 µM; 360,000 compounds, 4.7% hits; THP-1 LPS/ATP IL-1B secretion, AlphaLISA, 16 h; hits give low values; in the data active = activity change below about -50%; inconclusive = mostly about -30% to -49%
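Secreted IL-1B measured by AlphaLISA bead assay after 16 h compound exposure of THP-1 cells; compounds (final up to 57.5 uM) added 1 h before LPS (250 ng/mL) and ATP (1.25 mM) stimulation; lower signal means less secretion.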
DT40 TDP1 no CPT – qHTS for Inhibitors of human tyrosyl-DNA phosphodiesterase 1 (TDP1): qHTS in cells in absence of CPT; DT40 Tdp1-/- hTDP1 cells, no CPT, ATP luminescence, 48 h; Potency, µM (titrated, usually from 46.2 µM), actives largely listed as inhibitors; 420,000 compounds, 15% hits; AID 686978, 2013; note: nearly all actives have a fitted effect of over 55% in size
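Growth kinetics read by CellTiter-Glo luminescence after ≥48 hr at 37 °C. Cells: DT40 Tdp1-/- stably carrying human TDP1, 400 per well, compound exposure in the absence of CPT (DMSO vehicle).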
HT1080-NT tox – kills 2HG-producing HT-1080-NT fibrosarcoma cells. HT-1080-NT fibrosarcoma viability, CellTiter-Glo ATP luminescence, 48 h. Potency, µM (highest dose often 46.1 µM), hits mostly cytotoxic. 360,000 compounds, 1.6% hits;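 note: NT is the 2HG producing partner of a matched IDH1 knockdown line; nearly all actives have a fitted effect of over 55% in size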
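Viability by CellTiter-Glo luminescence after 48 h compound exposure at 37C of HT-1080-NT cells (750/well, RPMI, 5% FBS). % activity scaled between DMSO wells and medium-only wells, then curve-fitted and categorized by curve class.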
ALOX12 inh – inhibitors of human 12S-lipoxygenase ALOX12 | purified 12hLO, xylenol orange hydroperoxide absorbance | Potency, µM (doses to about 108 µM), usual class: inhibitors | 580,000 compounds, 1.1% hits
Target sequence (P18054 whole entry, looked up): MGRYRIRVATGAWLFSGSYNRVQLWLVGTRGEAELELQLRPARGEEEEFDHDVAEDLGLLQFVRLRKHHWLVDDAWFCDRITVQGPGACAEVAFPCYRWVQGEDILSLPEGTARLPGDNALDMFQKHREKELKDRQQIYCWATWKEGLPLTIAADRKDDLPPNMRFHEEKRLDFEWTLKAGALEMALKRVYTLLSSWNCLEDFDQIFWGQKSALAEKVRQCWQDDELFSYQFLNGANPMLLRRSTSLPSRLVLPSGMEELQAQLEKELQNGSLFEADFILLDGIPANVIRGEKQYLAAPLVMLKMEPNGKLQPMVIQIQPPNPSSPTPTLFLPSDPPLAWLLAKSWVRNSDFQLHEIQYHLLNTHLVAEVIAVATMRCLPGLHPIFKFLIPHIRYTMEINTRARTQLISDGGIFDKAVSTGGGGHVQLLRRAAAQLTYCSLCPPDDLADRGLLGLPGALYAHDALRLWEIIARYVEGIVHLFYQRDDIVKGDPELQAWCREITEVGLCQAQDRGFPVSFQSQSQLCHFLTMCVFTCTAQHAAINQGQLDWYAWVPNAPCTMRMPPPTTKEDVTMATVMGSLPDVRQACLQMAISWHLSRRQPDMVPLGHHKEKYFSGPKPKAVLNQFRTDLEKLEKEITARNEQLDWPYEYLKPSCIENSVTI
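Hydroperoxide product was detected by ferrous iron/xylenol orange as the 573 to 405 nm absorbance ratio. Arachidonic acid at 40 uM (final) was turned over for 30 min at room temperature by 150 nM human 12hLO, pH 7.0 Hepes buffer, after 15 min compound preincubation.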
Numbers stand for hits; 0 = inactive; ? = inconclusive; - = no result given; ! = a repeat was not active. Unless noted, calls come from the whole dose curve; as a rule, active = well fitted curve in the direction sought with a large enough effect; inconclusive = small, poorly fitted or top-dose-only effect, or another doubt; inactive = no such curve, though single readings can be large; an effect the other way counts as inactive or inconclusive.

SMILES | HT1080 IDH1KD tx | DT40 TDP1 CPT | IL1B secr inh | DT40 TDP1 no CPT | HT1080-NT tox | ALOX12 inh
CCN(CC)C(=O)C(NC(=O)CC(C)C)C1CCN(C(=O)CCc2ccccc2)CC1 (centres undefined) | - | - | - | - | - | 0
N#Cc1ccc(S(=O)(=O)N2CCC(C(=O)Nc3ccnn3Cc3ccccc3)CC2)cc1 | - | - | - | - | - | 0
COc1ccc(C2=NOC(Cn3nc(C(=O)NCc4ccc(C)cc4)cc3-c3ccccc3)C2)cc1 (centres undefined) | 0 | ? | 0 | 21µM | 0 | 0
Cc1nc(NCCNS(C)(=O)=O)cc(C2CC(O)C2)n1 (centres undefined) | - | - | - | - | - | 0
CC(C)CC(=O)NCCNC(=O)c1cc2ccccc2n1C | - | - | - | - | - | 0
O=C(CN1CCCCC1)Nc1cccc(Cl)c1 | 0 | 0 | 0 | 0 | 0 | 0
CCCCCn1nc(C(=O)Nc2nc(-c3ccc(OC)cc3)c(C)s2)c2ccccc2c1=O | - | - | - | - | - | 0
Nc1c(Br)cc([N+](=O)[O-])cc1Br | - | - | - | - | - | 0
O=C(Cc1ccc([N+](=O)[O-])cc1)Nc1cccc(C(F)(F)F)c1 | 0 | ? | 0 | ? | 0 | 0
CN1CCN(CCCN2c3ccccc3Sc3ccc(Cl)cc32)CC1 | 21µM! | 4.6µM! | -64! | 21µM | 15µM! | ?
CCOc1cc(=O)n2c(c1C(=O)N1CCN(C3CCCCC3)CC1)CCCCC2 | - | - | - | - | - | 0
O=C(CSc1ccc(Cl)cc1)N/N=C/c1ccc([N+](=O)[O-])o1 | 0 | 16µM | 0 | ? | 0 | 40µM
CCn1c(SCc2cccc(C)c2)nnc1-c1ccccc1 | 0 | ? | 0 | ? | 0 | 0
CC(=O)c1c(C)[nH]c(C(=O)CN2CCN(S(=O)(=O)c3ccccc3[N+](=O)[O-])CC2)c1C | 0 | 21µM | 0 | 13µM | 0 | 0
COc1cccc(CNC(=O)c2ccc3c(=O)n4nc(Nc5ccccc5)sc4nc3c2)c1 | - | 8.2µM | - | ? | - | ?
COc1ccccc1OCCSc1nc(-c2ccc(C(C)(C)C)cc2)nc2cc(=O)[nH]n12 | - | 13µM | - | ? | - | 0
CCOC(=O)c1ccc(Nc2nn3c(=O)c4ccccc4nc3s2)cc1 | - | 0 | - | 0 | - | 0
CCCC#Cc1ccc2c(c1)O[C@H](CN(C)C(=O)CC1CC1)[C@H](C)CN([C@@H](C)CO)S2(=O)=O | 0 | ? | 0 | 18µM | 0 | ?
O=C(/C=C/c1ccc(F)c(F)c1)c1cc2ccccc2o1 | - | - | - | - | - | 0
CCOc1ccccc1N1CCN(CC(=O)Nc2ccccc2C(=O)NC2CC2)CC1 | 0 | 21µM | 0 | 16µM | 0 | ?
CC(C)NC(=O)c1ccccc1-c1ncc(-c2ccc(F)cc2)o1 | - | - | - | - | - | 0
CC1(C(=O)NCc2cccnc2)Cc2c(-c3cccc(C(F)(F)F)c3)ccnc2O1 (centres undefined) | ? | 23µM | 0 | 21µM | ? | 0
Cc1c(-c2ccccc2)oc2c(C(=O)N(C)C3CCCCC3)cccc2c1=O | - | - | - | - | - | 0
COC(=O)CCSc1cc(NCCCOC(C)=O)c([N+](=O)[O-])c2nonc12 | - | 5.01µM | - | 5.01µM | - | -
O=C(CN1CCC(C(=O)c2ccc(F)cc2)CC1)Nc1ccc(F)cc1 | 0 | ? | 0 | ? | 0 | 0
SMILES | HT1080 IDH1KD tx | DT40 TDP1 CPT | IL1B secr inh | DT40 TDP1 no CPT | HT1080-NT tox | ALOX12 inh
CCOC(=O)c1c(N)n(C2CC(C)(C)NC(C)(C)C2)c2nc3ccccc3nc12 | ? | ? | -65 | 0 | ? | -
CC(c1cccs1)N(C)Cc1cccnc1 (centres undefined) | - | - | - | - | - | 0
CC(=O)N1CCN(S(=O)(=O)c2cccc(C(=O)OCc3ccc(C(C)(C)C)cc3)c2)CC1 | 0 | 7.3µM | 0 | 8.2µM | 0 | 0
CCC(C(=O)Nc1nc2ccccc2s1)n1cnc2c1c(=O)n(C)c(=O)n2C (centres undefined) | - | - | - | - | - | 0
CC1(C(=O)NCc2ccc(F)c(F)c2)Cc2c(-c3ccccc3)ccnc2O1 (centres undefined) | ? | 10µM | 0 | 6.5µM | ? | -
CNC(=O)/C=C/c1ccc(C)cc1C | - | - | - | - | - | 0
Cc1nccc(C(=O)NCC(O)c2ccccc2C(F)(F)F)n1 (centres undefined) | - | - | - | - | - | 0
CCCc1c(C(=O)N/N=C/c2c[nH]c3ccccc23)nnn1-c1nonc1N | 0 | ? | 0 | ? | 0 | 0
O=[N+]([O-])c1ccccc1/C=C1\C=Cc2ccccc21 | - | 0 | - | 0 | - | -
CC(=O)Nc1cc(-c2ccc(CO)cc2)cn2c(-c3cccc(C(F)(F)F)c3)cnc12 | ? | 18µM | 0 | 23µM | 0 | ?
CC(=O)N(C1CCOCC1)C1CCN(C(=O)NCc2ccc(OC(F)(F)F)cc2)CC1 | - | - | - | - | - | 0
COC(=O)c1ccc(/C=C/c2c(-c3ccsc3)oc3ccc(N4CCOCC4)cc23)cc1 | 0 | 18.4µM | 0 | ? | 0 | ?
COc1ccc(NC(=O)C2(C)CCN2C(=O)c2ccc(C(C)(C)C)cc2)cc1OC (centres undefined) | ? | 13µM | 0 | 10µM | 0 | 0
COC(=O)[C@@]1(Cc2ccc(F)cc2)[C@H]2c3cc(C(=O)N(C)C)n(Cc4ccccn4)c3C[C@H]2CN1C(=O)c1ccccc1 | 0 | ? | 0 | ? | 0 | 0
CCOc1ccc(NC(=O)c2ccc3c(c2)N(CC)C2CCCCN2C3=O)cc1 (centres undefined) | - | - | - | - | - | 0
Cc1cc(SCC#N)n2nc(C)c(-c3ccc(Cl)cc3)c2n1 | 8.9µM | 0 | 0 | 0 | ? | 0
O=C(/C=C/c1c(F)cccc1Cl)c1ccc(O)cc1 | ? | ? | ? | 23.1µM | ? | ?
COc1ccc(C(=O)CC(=O)C(=O)Nc2ccccc2C(F)(F)F)cc1 | ? | 10µM | 0 | 6.5µM | 0 | 0
C[C@H]1CCCCO[C@H](CN(C)Cc2ccncc2)[C@@H](C)CN([C@@H](C)CO)C(=O)c2cc(NS(=O)(=O)c3ccccc3)ccc2O1 | 0 | 0 | 0 | ? | 0 | 0
Cc1cccc(-c2noc(-c3ccc(N4CCOCC4)c([N+](=O)[O-])c3)n2)c1 | - | ? | - | 18µM | - | 0
O=C1C=CC(=Nc2ccc3c(c2)Cc2cc(F)ccc2-3)O1 | 0 | 5.2µM | 0 | 7.3µM | 0 | ?
CCn1c2c(c3cc(C(=O)O)ccc31)CCCC2=O | 0 | ? | 0 | 26µM | 0 | 0
CCCCn1c(C)nc2cc(S(=O)(=O)N3CCOCC3)ccc21 | 0 | 0 | 0 | 0 | 0 | 0
CC1(NC(=O)N2CCCCC2)CCS(=O)(=O)C1 (centres undefined) | 0 | 0 | 0 | 0 | 0 | 0
CCC(=O)N(CCC(c1ccc(C)cc1)c1ccco1)Cc1ccco1 (centres undefined) | 0 | ? | 0 | 23µM | 0 | ?
CCC1(C)Cc2ccccc2/C(=C/C(=O)N2CCCCC2)N1 (centres undefined) | 0 | 18.4µM | 0 | 20.6µM | 0 | ?
O=C(O)COc1ccccc1/C=N/O | - | - | - | - | - | 0
